# Laboratory results from PubChem BioAssay (EPA / NIEHS).
# Results filed as inconclusive are left out. Calls of active or inactive are those of the source. Rule for the calls: active = hit-call score of the fitted dose curve at least 0.9, where 1 is the maximum; inconclusive = response in the unintended direction; inactive = score below 0.9.
# Experiment: ACEA_ER_AUC_viability: ACEA Biosciences xCELLigence Real-Time Cell Analysis on Estrogen Receptor Agonism for Viability (AID 2283782);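 note: hit means loss of impedance signal meaning reduced cell growth or viability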
# How it was run: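 Viability endpoint: reduced impedance area under the curve relative to DMSO, recorded by real-time electrode sensing over ~80 h of continuous exposure. Duplicate plates of T47D in hormone-depleted medium; eight concentrations, 1:4 dilutions, 100 uM maximum.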
SMILES,outcome,AC50
CCCOC(=O)c1ccc(C(=O)OCCC)nc1,inactive,
CCSC(=O)N(CC(C)C)CC(C)C,inactive,
S=C(S)NCCNC(=S)S.[Mn+2].[S-]C([S-])=NCCN=C([S-])[S-].[Zn+2],inactive,
N#CSCSc1nc2ccccc2s1,,10.9 µM (active)
COC(=O)c1ccc(I)cc1S(=O)(=O)NC(=O)Nc1nc(C)nc(OC)n1,inactive,
CCCCCOC(=O)COc1cc(N2C(=O)C3=C(CCCC3)C2=O)c(F)cc1Cl,inactive,
Cc1nn(C)c(Oc2ccccc2)c1C=NOCc1ccc(C(=O)OC(C)(C)C)cc1,inactive,

# Experiment: STM_H9_NormalizedViability: Cytotoxicity Assessment at 120 hours in the Stemina devTOX quickPredict H9 human embryonic stem cell (hESC)-based Assay (AID 2283784)
# How it was run: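 CellTiter-Fluor RFU, background-subtracted, expressed relative to 0.1% DMSO neutral control by plate. Pluripotent H9 cells; treatment with daily re-dosing. Plates carried 1uM methotrexate (positive) and 5 nM methotrexate (negative) references.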
SMILES,outcome,AC50
CCNc1nc(N)nc(Cl)n1,inactive,
CCOC(=O)C(C)Oc1ccc(Oc2cnc3cc(Cl)ccc3n2)cc1 (stereo unspecified),inactive,
N[C@@H](Cc1cc(I)c(Oc2ccc(O)c(I)c2)c(I)c1)C(=O)O,inactive,
CCSC(=O)N(CC(C)C)CC(C)C,inactive,
CCCN(CCC)c1c([N+](=O)[O-])cc(C(F)(F)F)c(N)c1[N+](=O)[O-],inactive,
S=C(S)NCCNC(=S)S.[Mn+2].[S-]C([S-])=NCCN=C([S-])[S-].[Zn+2],inactive,
CCCCOC(=O)C(C)Oc1ccc(Oc2ccc(C(F)(F)F)cn2)cc1 (stereo unspecified),inactive,
CCCCOC(=O)[C@@H](C)Oc1ccc(Oc2ccc(C(F)(F)F)cn2)cc1,,73.8 µM (active)
CC(C)(C)[C@@H](O)[C@@H](Cc1ccc(Cl)cc1)n1cncn1,inactive,
OB(O)O,inactive,
N#CSCSc1nc2ccccc2s1,,17.3 µM (active)
COC(=O)c1ccc(I)cc1S(=O)(=O)NC(=O)Nc1nc(C)nc(OC)n1,inactive,
CCCCCOC(=O)COc1cc(N2C(=O)C3=C(CCCC3)C2=O)c(F)cc1Cl,inactive,
S=C([S-])NCCNC(=S)[S-].[Mn+2],inactive,
C#CCOC(=O)[C@@H](C)Oc1ccc(Oc2ncc(Cl)cc2F)cc1,,76 µM (active)
C[C@]12C[C@H](O)[C@H]3[C@@H](CCC4=CC(=O)CC[C@@]43C)[C@@H]1CC[C@@H]2C(=O)CO,,80 µM (active)
Cc1nn(C)c(Oc2ccccc2)c1C=NOCc1ccc(C(=O)OC(C)(C)C)cc1,,0.0346 µM (active)
CCN(Cc1c(F)cccc1Cl)c1c([N+](=O)[O-])cc(C(F)(F)F)cc1[N+](=O)[O-],,50 µM (active)
COC(=O)c1ccccc1C(=O)O,inactive,
